Measurements as given in PubChem BioAssay AID504332 (National Center for Advancing Translational Sciences (NCATS), 2011).
Values joined by “and” are separate entries in the source; they are usually repeats but may differ in a detail not shown here. Equal values may be shown once. Screen size: about 350,000 compounds; about 31,000 (8.9%) were called active. Roughly 15% stayed inconclusive and do not appear here. Calls follow the shape of the dose curve; as a rule, active = well fitted inhibition curve with a large enough effect; inconclusive = small, poorly fitted or top-dose-only effect; inactive = no such curve, though single readings can be large or run the other way. Shown is part of a subset that was picked to be rich in actives. Some structures have more than one record in an assay (separate samples or runs), and their calls can disagree.

biological target: Histone-lysine N-methyltransferase EHMT2 (Homo sapiens) (UniProt Q96KQ7); test: qHTS Assay for Inhibitors of Histone Lysine Methyltransferase G9a; conditions: G9a H3K9 monomethylation, AlphaScreen, 2 h; series mostly up to 102 µM; activity, negative = inhibition: at the top concentration; also: nearly all actives have a fitted effect of over 75% in size
Sequence (Q96KQ7 913-1193 limits assumed): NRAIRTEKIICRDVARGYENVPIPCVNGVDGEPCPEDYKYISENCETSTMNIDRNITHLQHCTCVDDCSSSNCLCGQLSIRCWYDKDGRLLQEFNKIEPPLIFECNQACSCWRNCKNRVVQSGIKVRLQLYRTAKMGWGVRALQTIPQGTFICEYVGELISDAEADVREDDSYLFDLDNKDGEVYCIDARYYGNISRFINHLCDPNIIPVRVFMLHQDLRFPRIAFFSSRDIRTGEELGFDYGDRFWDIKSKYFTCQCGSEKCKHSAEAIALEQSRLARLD
How it was run: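 G9a (20 nM) preincubated 15 min RT with compounds, then 500 nM biotinylated H3K9 peptide and 20 uM SAM added; 2 h RT reaction. Monomethyl-H3K9 product detected by AlphaScreen with anti-H3K9me1 antibody, streptavidin donor and anti-rabbit IgG acceptor beads.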
% is scaled to controls: 0 for no effect and ±100 for the full control effect; potency is read from the fitted curve at half-maximal effect.

Row | Compound | activity, negative = inhibition | Potency
1 | Cc1nc2ccc(N3CCN(C)CC3)cc2nc1C | 14.8% (inactive) | 
2 | CNP1(NC)=Nc2nn(-c3ccccc3)c(N)c2C(c2ccccc2)=N1 | 1.22% [at 59 µM] (inactive) | 
3 | Cc1nc2nc(C)c(CCC(=O)N3CCC4(CC3)OCCO4)c(C)n2n1 | 2.74% [at 59 µM] (inactive) | 
4 | Cc1ccc(N2C(=O)NC(=O)C(CCc3ccncc3)(Cc3cccc(Cl)c3Cl)C2=O)cc1 (stereo unspecified) | -9.85% [at 59 µM] (inactive) | 
5 | O=C(NC(c1ccc(Cl)cc1)P(=O)(Oc1ccccc1)Oc1ccccc1)OCc1ccccc1 (stereo unspecified) | inactive | 
6 | O=[N+]([O-])c1ccc(C2C3C(c4ccccc4)=NC4(CCCCC4)N32)cc1 (stereo unspecified) | -20.1% (inactive) | 
7 | c1csc(CN2CC3(CCNCC3)C2)n1 | -16.9% [at 12.7 µM] (inactive) | 
8 | N=c1ccccn1Cc1ccccc1 | -31.1% (inactive) | 
9 | COC(=O)C1=C(c2ccc(F)cc2OCc2ccccc2)C[C@@H]2CC[C@H]1N2C(=O)NCc1ccc(C(C)(C)C)cc1 | 21.1% [at 2.33 µM] (inactive) | 
10 | CCOP(=S)(OCC)SCOC(=O)NCC(=O)OC | 22% [at 59 µM] (inactive) | 
11 | COP(=O)(NS(=O)(=O)c1ccccc1)OC | -8.09% (inactive) | 
12 | O=C(NCC(c1cccnc1)N1CCN(c2ccccc2)CC1)Oc1ccccc1 (stereo unspecified) | 8.36% [at 59 µM] (inactive) | 
13 | CCN1c2nc3c(C)cccn3c(=O)c2CC2(C(=O)N(C)C(=O)N(C)C2=O)C1C (stereo unspecified) | 7.48% [at 12.7 µM] (inactive) | 
14 | C=CCN1CCC23c4c5ccc(O)c4O[C@H]2C(=O)CC[C@@]3(O)C1C5 (stereo partly specified) |  | inactive and 31.6 µM (active)
15 | Cc1ccc(C2CN(C)CC2C(=O)c2ccc(F)cc2)cc1 (stereo unspecified) | 7.75% (inactive) | 
16 | COc1c(O)ccc2c1-c1c3c(cc4c1C(C2)N(C)CC4)OCO3 (stereo unspecified) |  | 39.8 µM (active)
17 | Cc1ccc(C)c(NC2=NCCCS2)c1 | -38.9% (inactive) | 
18 | C[C@]12CC[C@@H]3c4ccc(O)cc4C[C@@H](CCCCCCCCCS(=O)CCCC(F)(F)C(F)(F)F)C3[C@@H]1CC[C@@H]2O (stereo partly specified) | 11.8% [at 59 µM] (inactive) | 
19 | CCOC(=O)C(O)(c1ccc(N=Cc2ccccc2O)c(C)c1)C(F)(F)F (stereo unspecified) | 14.5% (inactive) | 
20 | COc1ccc(S(=O)(=O)NCc2ccc(C(=O)N3CCC4(CC3)OCCO4)cc2)cc1 | 7.61% [at 59 µM] (inactive) | 
21 | c1csc(CN2CCCC3(CCNCC3)C2)n1 | 7.82% [at 12.7 µM] (inactive) | 
22 | CC1C2Cn3c(nc4ccccc43)C1N(C)O2 (stereo unspecified) | 11.2% [at 12.7 µM] (inactive) | 
23 | O=C(OCC1O[C@@H](OC(=O)c2cc(O)c(O)c(O)c2)[C@@H](OC(=O)c2cc(O)c(O)c(O)c2)[C@@H](OC(=O)c2cc(O)c(O)c(O)c2)[C@@H]1OC(=O)c1cc(O)c(O)c(O)c1)c1cc(O)c(O)c(O)c1 (stereo partly specified) |  | 50.1 µM (active)
24 | CC(C)(C)[C@]1(O)C[C@@H]2OC(=O)C[C@@]23C(=O)O[C@@H]2OC(=O)[C@H](O)[C@]213 | 9.37% (inactive) | 
25 | O=C(Nc1cccc(F)c1)N1CC[C@@]2(CCCN(C(=O)Oc3ccccc3)C2)C1 | -11.3% [at 12.7 µM] (inactive) | 

Row | Compound | activity, negative = inhibition | Potency
26 | CSc1nc2ccc(C)cc2c(=O)n1-c1cccnc1 | 9.7% (inactive) | 
27 | O=C(CSC1c2ccccc2-c2ccccc21)N/N=C/c1ccccc1 | 3.19% (inactive) | 
28 | CCCCC/C=C\C/C=C\C/C=C\C/C=C\CCCCCC(=O)NCCO |  | inactive and 12.6 µM (active)
29 | O=S(=O)(Nc1ccc2[nH]ncc2c1)c1ccccc1Cl |  | 22.4 µM (active)
30 | CCOC(=O)C(NS(=O)(=O)c1ccc(C)cc1)(C(F)(F)F)P(=O)(OCC(C)C)OCC(C)C (stereo unspecified) |  | 7.08 µM (active)
31 | COC(=O)CN1C(=O)C2(C(C(=O)OC)=C(N)Oc3ccccc32)C2=C1CC(C)(C)CC2=O (stereo unspecified) | 17.5% [at 59 µM] (inactive) | 
32 | CCC(C)n1c(O)c(/C=N/Nc2nc3c(c(=O)n(C)c(=O)n3C)n2C)c(=O)[nH]c1=S (stereo unspecified) |  | 25.1 µM (active)
33 | Cc1cc(=O)oc2c(C)c(OCC(=O)N3CCN(Cc4ccc5c(c4)OCO5)CC3)ccc12 | 12.7% (inactive) | 
34 | COC(=O)C1=C(c2ccc(C(C)=O)cc2)C[C@@H]2CC[C@H]1N2C(=O)NCCNC(C)=O | 23.2% [at 2.33 µM] (inactive) | 
35 | CCN(CC)C(=O)c1ccc(NC(=O)c2cc(-n3cnnc3)ccc2Cl)cc1 | -47.2% [at 12.7 µM] (inactive) | 
36 | C=Cn1ccnc1P(=S)(c1cc(N(CC)CC)ns1)c1nccn1C=C | -9.17% [at 59 µM] (inactive) | 
37 | CC(C)Nc1nc(Cl)nc(NC(C)C)n1 | -2.82% [at 59 µM] (inactive) | 
38 | CCOC(=O)c1c(N)n(Cc2ccccc2)c2nc3ccccc3nc12 | inactive | 
39 | CCN(CC)P(=O)(Oc1cccc(C)c1)N(CC)CC | -21.3% (inactive) | 
40 | CCOC(=O)CC1=C(C(=O)OCC)C2(C(=O)N1)C(C(=O)OC)=C(N)Oc1ccccc12 (stereo unspecified) | 0.286% [at 59 µM] (inactive) | 
41 | Cc1nnc(NC(=O)c2cccn(Cc3cccc(F)c3)c2=O)s1 | 12.5% [at 59 µM] (inactive) | 
42 | COc1ccccc1OC(=O)c1ccc(C)c(S(=O)(=O)N2CCOCC2)c1 | 12.8% (inactive) | 
43 | CC(=O)OC1C2CCC3C1(CC(O)[C@@]1(O)[C@@H](CC(O)C1(C)C)[C@]3(C)O)C[C@@]2(C)O (stereo partly specified) | -31.5% [at 2.33 µM] (inactive) | 
44 | COc1ccc(CN2CCN(c3ccccc3F)CC2)c(OC)c1 |  | 11.2 µM (active)
45 | CSc1ccc(C(=O)C2CCCN(Cc3ccn[nH]3)C2)cc1 (stereo unspecified) | -40.8% (inactive) | 
46 | O=C(N/N=C/c1c(O)n(C2CC2)c(=S)[nH]c1=O)c1ccccc1Cl | 21.3% (inactive) | 
47 | O=C(N/N=C/c1c(O)n(C2CC2)c(=S)[nH]c1=O)c1ccccc1 | -6.95% (inactive) | 
48 | COc1cc(C(=S)N2CCOCC2)ccc1O | -4.38% [at 12.7 µM] (inactive) | 20 µM (active)
49 | COc1ccc(C(=O)C2CCCN(Cc3ccc(C)s3)C2)cc1OC (stereo unspecified) | -23.9% (inactive) | 
50 | O=C(c1cc(S(=O)(=O)N2CCOCC2)ccc1F)N1CCC2(CC1)OCCO2 | -11% [at 12.7 µM] (inactive) | 
